Assay results as given in the supplement of paper PMC10849652.
About 7,900 targets were measured; listed, in parts, are those with a hit and a random draw of the rest. About 0.6% of all pairs of compound and target were hits. Unmarked numbers belong to inactive results.

Legend:
Test in all cases: log2 fold change, soluble protein after heating vs DMSO (PISA); higher = thermal stabilisation; K562 cells, 10 uM, 30 min; active = over 0.2 and 3.5 SD of the protein, either way, in both replicates (recomputed)
[1] = compound: CC[C@@H]1C(=O)N(C)c2cnc(Nc3ccc(C(=O)NC4CCN(C)CC4)cc3OC)nc2N1C1CCCC1
In short: (§1)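 Thermal stability values are relative to control samples and come from duplicates. They are expressed as log2 fold changes. For measurement, K562 cells (2×10^6 cells/mL) received 10 μM compound for 30 min, and aliquots were heated for 3 min over 48°C-58°C, pooled, and extracted at 4°C in PBS with 0.5% NP-40. Soluble protein, the supernatant after 21,000xg for 90 min, was quantified by TMTpro 16plex LC-MS/MS with equalised channel sums.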

volasertib = compound: CC[C@@H]1C(=O)N(C)c2cnc(Nc3ccc(C(=O)N[C@H]4CC[C@H](N5CCN(CC6CC6)CC5)CC4)cc3OC)nc2N1C(C)C [volasertib]
In short: as §1

[2] = compound: CC[C@H](C)N1C=C(C2=C(C=C(C=C21)C3=CN=C(C=C3)N4CCNCC4)C(=O)NCC5=C(C=C(NC5=O)C)C)C
In short: as §1

epoxomicin = compound: CC[C@H](C)[C@@H](C(=O)N[C@@H]([C@@H](C)O)C(=O)N[C@@H](CC(C)C)C(=O)[C@]1(CO1)C)NC(=O)[C@H]([C@@H](C)CC)N(C)C(=O)C [epoxomicin]
In short: as §1

[3] = compound: CCn1c(C(=O)N(C2CC2)C2CC2)cc2c3c(ncn3C)c(Nc3cc(C)n(C)n3)nc21
In short: as §1

[4] = compound: CCn1cc(-c2ccnc3[nH]c(-c4cccc(CN(C)C)c4)cc23)c(-c2ccc(NC(=O)N(C)C)cc2)n1
In short: as §1

[5] = compound: CN(C)CC(=O)Nc1ccc2[nH]c(=O)c3ccccc3c2c1
In short: as §1

rosiglitazone = compound: CN(CCOC1=CC=C(C=C1)C[C@H]2C(=O)NC(=O)S2)C3=CC=CC=N3 (racemic) [rosiglitazone]
In short: as §1

[6] = compound: CN1C2=C(C3=C1C(=O)N(N=C3)CC4=CC(=CC=C4)N)SC(=C2)S(=O)C
In short: as §1

[7] = compound: CN1CCC(CNc2ccc3ncc(-c4cccc(OC(F)(F)F)c4)n3n2)CC1
In short: as §1

UniProt Q8NBJ9, sequence (Q8NBJ9 whole entry, looked up): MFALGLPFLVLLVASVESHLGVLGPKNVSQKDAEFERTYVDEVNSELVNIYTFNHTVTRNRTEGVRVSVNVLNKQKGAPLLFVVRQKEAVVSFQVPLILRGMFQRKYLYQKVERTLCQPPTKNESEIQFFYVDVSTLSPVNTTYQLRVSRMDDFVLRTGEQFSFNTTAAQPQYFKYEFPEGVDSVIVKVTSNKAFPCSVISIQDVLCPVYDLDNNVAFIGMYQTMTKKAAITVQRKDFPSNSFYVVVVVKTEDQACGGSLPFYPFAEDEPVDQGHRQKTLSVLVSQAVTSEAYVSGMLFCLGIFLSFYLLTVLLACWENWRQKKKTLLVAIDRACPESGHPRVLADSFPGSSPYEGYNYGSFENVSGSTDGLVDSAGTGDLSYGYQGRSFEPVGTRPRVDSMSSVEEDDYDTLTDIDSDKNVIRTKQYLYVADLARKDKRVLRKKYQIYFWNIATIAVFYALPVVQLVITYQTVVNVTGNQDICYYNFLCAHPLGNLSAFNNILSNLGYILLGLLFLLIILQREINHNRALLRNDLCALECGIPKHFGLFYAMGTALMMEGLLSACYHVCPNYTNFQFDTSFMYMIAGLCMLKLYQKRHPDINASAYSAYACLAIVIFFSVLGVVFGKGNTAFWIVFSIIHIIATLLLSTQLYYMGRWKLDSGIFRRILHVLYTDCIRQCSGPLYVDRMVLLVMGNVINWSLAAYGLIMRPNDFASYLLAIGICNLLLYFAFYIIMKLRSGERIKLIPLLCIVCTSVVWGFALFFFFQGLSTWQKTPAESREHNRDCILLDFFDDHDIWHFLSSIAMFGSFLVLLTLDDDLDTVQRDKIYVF
UniProt Q8TDY2, sequence (Q8TDY2 whole entry, looked up): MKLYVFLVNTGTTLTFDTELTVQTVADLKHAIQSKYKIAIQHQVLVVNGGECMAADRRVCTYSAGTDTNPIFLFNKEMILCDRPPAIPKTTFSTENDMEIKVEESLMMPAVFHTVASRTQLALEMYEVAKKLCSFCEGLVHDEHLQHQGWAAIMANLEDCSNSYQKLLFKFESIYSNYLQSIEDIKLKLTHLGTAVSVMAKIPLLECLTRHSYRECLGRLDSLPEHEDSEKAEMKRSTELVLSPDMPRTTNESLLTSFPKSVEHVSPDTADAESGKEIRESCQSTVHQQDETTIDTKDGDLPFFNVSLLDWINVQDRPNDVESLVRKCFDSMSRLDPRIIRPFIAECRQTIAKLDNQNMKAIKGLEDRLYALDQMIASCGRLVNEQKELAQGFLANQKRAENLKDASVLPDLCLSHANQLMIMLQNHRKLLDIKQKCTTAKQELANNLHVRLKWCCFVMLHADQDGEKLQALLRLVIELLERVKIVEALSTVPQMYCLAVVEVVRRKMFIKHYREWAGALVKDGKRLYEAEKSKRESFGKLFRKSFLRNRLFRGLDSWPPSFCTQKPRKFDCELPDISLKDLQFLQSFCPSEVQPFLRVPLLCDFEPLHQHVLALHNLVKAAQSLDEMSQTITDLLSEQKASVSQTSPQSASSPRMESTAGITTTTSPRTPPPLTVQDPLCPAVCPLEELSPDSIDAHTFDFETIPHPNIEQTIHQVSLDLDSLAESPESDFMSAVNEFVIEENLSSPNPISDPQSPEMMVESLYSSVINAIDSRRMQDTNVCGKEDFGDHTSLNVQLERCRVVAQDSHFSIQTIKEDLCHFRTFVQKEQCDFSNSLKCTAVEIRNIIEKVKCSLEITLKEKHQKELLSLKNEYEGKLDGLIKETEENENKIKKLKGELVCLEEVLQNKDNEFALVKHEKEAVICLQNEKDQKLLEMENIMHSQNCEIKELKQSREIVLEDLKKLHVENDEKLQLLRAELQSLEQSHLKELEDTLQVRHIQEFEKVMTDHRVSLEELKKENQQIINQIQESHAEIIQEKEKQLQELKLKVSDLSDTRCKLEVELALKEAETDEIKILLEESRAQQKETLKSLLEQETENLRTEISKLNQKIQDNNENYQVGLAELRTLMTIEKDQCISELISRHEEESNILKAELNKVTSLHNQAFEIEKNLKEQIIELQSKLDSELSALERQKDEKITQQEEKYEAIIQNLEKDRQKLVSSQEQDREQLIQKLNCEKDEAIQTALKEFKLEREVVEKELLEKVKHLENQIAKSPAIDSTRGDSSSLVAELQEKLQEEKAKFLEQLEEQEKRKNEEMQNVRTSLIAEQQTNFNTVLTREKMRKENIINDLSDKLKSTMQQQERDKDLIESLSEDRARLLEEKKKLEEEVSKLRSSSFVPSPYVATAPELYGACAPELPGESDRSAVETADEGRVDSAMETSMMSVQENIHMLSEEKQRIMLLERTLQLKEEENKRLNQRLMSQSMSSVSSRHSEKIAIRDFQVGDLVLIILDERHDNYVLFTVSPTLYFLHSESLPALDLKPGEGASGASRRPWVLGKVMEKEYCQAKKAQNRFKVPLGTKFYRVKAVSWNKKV
UniProt Q9H6H4, sequence (Q9H6H4 whole entry, looked up): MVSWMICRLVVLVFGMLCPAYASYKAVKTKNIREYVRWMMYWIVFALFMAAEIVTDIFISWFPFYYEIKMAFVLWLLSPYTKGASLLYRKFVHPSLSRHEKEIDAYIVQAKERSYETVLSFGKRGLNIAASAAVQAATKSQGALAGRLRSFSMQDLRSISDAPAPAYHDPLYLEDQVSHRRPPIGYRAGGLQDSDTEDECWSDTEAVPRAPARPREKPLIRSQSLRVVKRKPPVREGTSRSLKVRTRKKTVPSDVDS
UniProt Q96EE3, sequence (Q96EE3 whole entry, looked up): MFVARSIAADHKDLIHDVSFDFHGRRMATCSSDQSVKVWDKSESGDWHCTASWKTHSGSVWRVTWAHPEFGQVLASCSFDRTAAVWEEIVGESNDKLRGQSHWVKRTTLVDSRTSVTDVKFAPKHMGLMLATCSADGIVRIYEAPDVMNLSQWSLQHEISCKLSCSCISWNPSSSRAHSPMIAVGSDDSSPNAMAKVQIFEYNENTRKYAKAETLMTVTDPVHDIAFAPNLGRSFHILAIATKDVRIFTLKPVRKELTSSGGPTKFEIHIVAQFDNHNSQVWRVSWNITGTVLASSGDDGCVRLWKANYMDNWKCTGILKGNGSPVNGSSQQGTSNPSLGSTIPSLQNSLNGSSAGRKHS
UniProt Q8IXJ6, sequence (Q8IXJ6 whole entry, looked up): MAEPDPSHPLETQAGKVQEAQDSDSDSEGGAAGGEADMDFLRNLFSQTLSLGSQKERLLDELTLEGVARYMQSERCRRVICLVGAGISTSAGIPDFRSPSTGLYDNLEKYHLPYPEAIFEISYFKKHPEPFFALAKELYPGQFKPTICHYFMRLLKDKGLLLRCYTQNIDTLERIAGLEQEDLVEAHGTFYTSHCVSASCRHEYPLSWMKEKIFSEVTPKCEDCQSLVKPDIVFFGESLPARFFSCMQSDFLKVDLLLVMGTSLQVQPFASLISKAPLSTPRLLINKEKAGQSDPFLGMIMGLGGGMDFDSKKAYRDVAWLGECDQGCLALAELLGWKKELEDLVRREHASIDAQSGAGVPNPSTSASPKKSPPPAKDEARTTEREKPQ
UniProt Q9UKM9, sequence (Q9UKM9 whole entry, looked up): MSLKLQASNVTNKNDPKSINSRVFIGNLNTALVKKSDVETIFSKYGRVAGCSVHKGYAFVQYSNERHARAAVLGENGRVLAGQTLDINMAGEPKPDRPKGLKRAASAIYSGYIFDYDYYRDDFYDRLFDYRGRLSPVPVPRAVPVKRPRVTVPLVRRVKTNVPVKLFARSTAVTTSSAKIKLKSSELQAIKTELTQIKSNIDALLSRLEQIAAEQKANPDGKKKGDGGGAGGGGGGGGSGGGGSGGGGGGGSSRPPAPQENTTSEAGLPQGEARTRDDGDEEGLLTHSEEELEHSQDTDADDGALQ
UniProt Q96IZ7, sequence (Q96IZ7 whole entry, looked up): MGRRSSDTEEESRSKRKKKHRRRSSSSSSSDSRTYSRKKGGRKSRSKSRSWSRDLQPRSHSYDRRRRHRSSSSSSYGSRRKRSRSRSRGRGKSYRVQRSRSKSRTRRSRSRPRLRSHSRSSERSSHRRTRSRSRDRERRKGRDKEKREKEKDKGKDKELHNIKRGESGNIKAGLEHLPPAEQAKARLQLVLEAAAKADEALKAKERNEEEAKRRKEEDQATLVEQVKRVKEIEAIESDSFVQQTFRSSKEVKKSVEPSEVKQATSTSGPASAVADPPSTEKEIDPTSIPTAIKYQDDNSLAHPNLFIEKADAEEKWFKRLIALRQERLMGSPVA
UniProt P43003, sequence (P43003 whole entry, looked up): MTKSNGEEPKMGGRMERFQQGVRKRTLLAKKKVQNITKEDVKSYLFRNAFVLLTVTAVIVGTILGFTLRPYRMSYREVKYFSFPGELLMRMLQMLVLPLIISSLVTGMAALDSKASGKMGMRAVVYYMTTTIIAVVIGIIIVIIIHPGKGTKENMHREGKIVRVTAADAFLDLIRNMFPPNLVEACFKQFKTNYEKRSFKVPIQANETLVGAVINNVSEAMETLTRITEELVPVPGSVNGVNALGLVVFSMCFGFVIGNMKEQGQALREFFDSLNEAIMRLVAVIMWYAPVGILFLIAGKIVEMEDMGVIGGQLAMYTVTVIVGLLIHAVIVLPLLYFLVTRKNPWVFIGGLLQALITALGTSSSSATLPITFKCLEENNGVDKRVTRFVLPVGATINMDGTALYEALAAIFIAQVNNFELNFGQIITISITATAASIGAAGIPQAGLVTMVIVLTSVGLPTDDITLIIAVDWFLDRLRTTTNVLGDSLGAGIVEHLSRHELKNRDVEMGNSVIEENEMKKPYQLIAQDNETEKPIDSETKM
UniProt Q99719, sequence (Q99719 whole entry, looked up): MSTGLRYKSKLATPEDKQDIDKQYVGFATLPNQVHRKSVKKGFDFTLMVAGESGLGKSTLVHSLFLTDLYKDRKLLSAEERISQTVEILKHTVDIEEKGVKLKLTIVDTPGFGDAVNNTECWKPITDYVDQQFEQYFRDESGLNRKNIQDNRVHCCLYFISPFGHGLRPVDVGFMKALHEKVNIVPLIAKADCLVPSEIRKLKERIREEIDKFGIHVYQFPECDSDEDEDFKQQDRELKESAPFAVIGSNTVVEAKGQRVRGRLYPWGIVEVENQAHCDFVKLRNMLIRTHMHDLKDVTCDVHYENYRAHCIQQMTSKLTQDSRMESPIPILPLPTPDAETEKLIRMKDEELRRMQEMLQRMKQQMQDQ

| Target | log2 fold change [1] | log2 fold change (volasertib) | log2 fold change [2] | log2 fold change (epoxomicin) | log2 fold change [3] | log2 fold change [4] | log2 fold change [5] | log2 fold change (rosiglitazone) | log2 fold change [6] | log2 fold change [7] |
| --- | --- | --- | --- | --- | --- | --- | --- | --- | --- | --- |
| SEH1L isoform 1 (UniProt Q96EE3) | -0.044 | 0.466 (active) | -0.019 | -0.057 | -0.009 | -0.041 | -0.013 | -0.01 | -0.054 | 0.027 |
| SEC24A (UniProt O95486) | -0.077 | -0.253 (active) | 0.018 | 0.055 | -0.05 | 0.003 | 0.065 | 0.051 | -0.054 | -0.029 |
| SEC23A (UniProt Q15436) | 0.149 | -0.156 | 0.1 | -0.016 | 0.017 | -0.123 | 0.052 | -0.011 | -0.027 | 0.042 |
| RPS20 isoform 2 (UniProt P60866) | 0.114 | 0.31 | -0.009 | -0.103 | -0.02 | 0.065 | -0.03 | -0.037 | 0.091 | 0.063 |
| RB1CC1 (UniProt Q8TDY2) | 0.051 | -0.022 | -0.086 | 0.063 | -0.118 | -0.07 | -0.077 | 0.01 | 0.047 | -0.116 |
| SLC1A3 (UniProt P43003) | -0.065 | 0.003 | 0.018 | 0.087 | 0.037 | -0.101 | -0.048 | -0.021 | -0.286 | 0.254 |
| SLC1A5 (UniProt Q15758) | 0.095 | 0.027 | -0.043 | -0.001 | 0.042 | -0.014 | -0.02 | -0.009 | -0.114 | 0.226 (active) |
| SDCBP (UniProt O00560) | -0.223 | -0.249 | 0.01 | -0.043 | 0.059 | -0.01 | -0.061 | -0.008 | 0.045 | -0.229 |
| ROR2 (UniProt Q01974) | -0.107 | -0.123 | 0.129 | 0.035 | -0.012 | -0.015 | -0.01 | 0.036 | -0.069 | -0.089 |
| RAB9A (UniProt P51151) | -0.061 | -0.024 | -0.001 | 0.064 | -0.003 | 0.004 | 0.034 | 0 | -0.034 | -0.252 (active) |
| RPS21 (UniProt P63220) | 0.089 | 0.238 (active) | -0.04 | 0.028 | 0.028 | 0.055 | -0.045 | -0.019 | -0.004 | 0.073 |
| SIDT2 isoform 2 (UniProt Q8NBJ9) | -0.035 | 0.055 | -0.026 | 0.002 | -0.014 | 0.069 | -0.041 | 0.019 | 0.024 | -0.02 |
| REEP4 (UniProt Q9H6H4) | -0.023 | -0.043 | -0.011 | -0.08 | 0.024 | 0.051 | -0.015 | -0.033 | 0.079 | -0.134 |
| SIRT2 (UniProt Q8IXJ6) | 0.077 | 0.624 (active) | 0.043 | -0.015 | -0.017 | -0.038 | 0.009 | 0.033 | -0.041 | -0.025 |
| RPL31 (UniProt P62899) | 0.212 | 0.457 | 0.01 | -0.238 | 0.036 | 0.216 | -0.108 | -0.124 | 0.251 | 0.259 |
| SFXN5 (UniProt Q8TD22) | 0.048 | -0.034 | 0.022 | -0.009 | -0.012 | -0.039 | 0.006 | 0.007 | -0.209 | 0.063 |
| RPRD1B (UniProt Q9NQG5) | -0.057 | -0.245 (active) | 0.077 | 0.075 | 0.009 | -0.005 | 0 | 0.052 | -0.059 | -0.077 |
| RRAGC (UniProt Q9HB90) | -0.009 | -0.003 | -0.051 | -0.045 | 0.041 | 0 | -0.024 | 0.05 | -0.067 | -0.177 |
| RAP1GDS1 isoform 5 (UniProt P52306) | -0.018 | -0.27 | 0.077 | 0 | 0.01 | -0.008 | -0.017 | 0.072 | -0.012 | -0.002 |
| RALY (UniProt Q9UKM9) | 0.113 | -0.05 | 0.136 | -0.277 | 0.012 | 0.173 | 0.001 | -0.134 | 0.358 | 0.092 |
| SEPTIN5 (UniProt Q99719) | 0.03 | 0.047 | -0.003 | -0.025 | 0.016 | -0.052 | -0.019 | 0.032 | -0.09 | -0.009 |
| RPS3A (UniProt P61247) | 0.133 | 0.339 | 0.02 | -0.124 | 0.028 | 0.114 | -0.063 | -0.064 | 0.138 | 0.105 |
| RAC3 (UniProt P60763) | 0.039 | 0.075 | -0.082 | -0.008 | 0.051 | -0.149 | 0 | 0 | -0.095 | 0.035 |
| RNPS1 (UniProt Q15287) | 0.062 | -0.155 | 0.049 | -0.126 | -0.043 | -0.008 | 0.031 | -0.08 | 0.016 | 0.006 |
| RBM39 (UniProt Q14498) | -0.183 | -0.487 (active) | 0.038 | -0.027 | -0.057 | 0.079 | 0.013 | 0.025 | 0.071 | -0.045 |
| RSRC1 (UniProt Q96IZ7) | 0.01 | 0.056 | -0.041 | 0.083 | 0.022 | -0.021 | -0.005 | 0.002 | -0.01 | -0.062 |
| SESN2 (UniProt P58004) | -0.244 | -0.522 (active) | 0.165 | 0.083 | 0.061 | -0.292 | 0.115 | -0.081 | 0.015 | -0.247 |
